Reference: the supplement of paper PMC10498489
The campaign covered roughly 2,300 compounds. About 330 (14%) showed activity. A selection follows. A number with no mark means an inactive call.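 Rule for the calls: active = median modified Z-score above 1.96; inactive = 1.96 or below.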

system: HepG2 Srxn1-GFP reporter cells (+30 nM CDDO-Me); assay: Srxn1-GFP intensity median modified Z-score relative to plate median; higher = stronger NRF2 / oxidative stress reporter activation, active = hit call of the paper; conditions: 10 µM; exposure time: 24h
Summary of the method: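 Compound at 10 μM was applied with an NRF2 activator at 30 nM to HepG2 Srxn1-GFP BAC reporter cells for 24 h, in DMSO at no more than 0.1%, using three replicate 96-well plates seeded at 20,000 cells per well. Fixed, Hoechst-stained cells were imaged confocally and cytoplasmic GFP was scored for each cell, with images under 100 cells left out. The figure reported is the replicate median of the per-plate modified Z-score of GFP intensity. Scaling relied on 1.4826 × median absolute deviation.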

Structure (SMILES) | Srxn1-GFP intensity median modified Z-score
Nc1ccc(S(=O)(=O)N=c2ccc(Cl)n[nH]2)cc1 [euspeclibcmpd398] | -0.684
Oc1ccc2c(c1)OCC1(O)Cc3cc(O)c(O)cc3C21 (stereo not drawn) [euspeclibcmpd1416] | 1.37
O=C(O)C(O)C(O)C(O)C(O)C(=O)O (stereo unspecified) [euspeclibcmpd2053] | -0.466
CCC[C@@H]1CC(C(=O)N[C@@H]([C@@H]2O[C@H](SC)[C@H](O)[C@@H](O)[C@H]2O)[C@H](C)Cl)N(C)C1 (stereo partly drawn) [euspeclibcmpd68] | -0.322
Cc1nc2sccn2c(=O)c1CCN1CCC(=C(c2ccc(F)cc2)c2ccc(F)cc2)CC1 [euspeclibcmpd532] | 7.86 (active)
NC(O)=NO [euspeclibcmpd156] | 0.197
COC1=CC(=O)C=C(OC)C1=O [euspeclibcmpd2007] | 0.392
Cc1c(N=c2[nH]cccc2C(=O)O)cccc1C(F)(F)F [euspeclibcmpd1313] | 0.328
CC(=O)CC(c1ccccc1)c1c(O)c2ccccc2oc1=O (stereo unspecified) [euspeclibcmpd321] | 5.96 (active)
CCCCNC(=O)NS(=O)(=O)c1ccc(OC)cc1 | 1.61
CN(C)c1cc(NC(=O)CNC(C)(C)C)c(O)c2c1C[C@H]1C[C@H]3[C@H](N(C)C)C(=O)C(C(N)=O)C(=O)[C@@]3(O)C(=O)C1C2=O (stereo partly drawn) [euspeclibcmpd1297] | -0.316
CCC(C)n1nccc1NC(=O)C(C)N1CCSCC1 (stereo unspecified) | 0.365
C[C@H](CCC(=O)O)[C@H]1CCC2C3C(CC[C@@]21C)[C@@]1(C)CC[C@@H](O)C[C@H]1C[C@H]3O (stereo partly specified) [euspeclibcmpd2399] | -0.395
Oc1c(Cl)cc(Cl)c2cccnc12 [euspeclibcmpd537] | 2.82 (active)
COc1ccc2c(=O)ccoc2c1 [euspeclibcmpd1397] | 0.575
C[C@H]1[C@H]2CCC3C4CC=C5C[C@@H](N(C)C)CC[C@]5(C)C4CC[C@@]32CN1C (stereo partly drawn) [euspeclibcmpd1801] | -0.317
COc1ccc(C(=O)O)c(O)c1OC [euspeclibcmpd1494] | -0.416
O=c1c(-c2ccc(O)cc2)coc2cc(O)cc(O)c12 [euspeclibcmpd1252] | 7.05 (active)
COc1ccc(C(C)C(=O)c2ccc(O)cc2O)cc1 (stereo unspecified) [euspeclibcmpd1599] | 3.33 (active)
Cc1ccc(-c2cc(C(F)(F)F)nn2-c2ccc(S(N)(=O)=O)cc2)cc1 [euspeclibcmpd595] | 2.01 (active)
CN1C(=O)OC(C)(C)C1=O [euspeclibcmpd801] | -0.117
COc1ccc2cc1Oc1ccc(cc1)C[C@H]1c3c(cc4c(c3Oc3cc5c(cc3OC)CCN(C)[C@@H]5C2)OCO4)CCN1C [euspeclibcmpd1270] | 4.85 (active)
CCN(CC)CCNC(=O)c1ccc(I)cc1 | 0.454
CCC1(CC)C(=O)CC=NC1=O [euspeclibcmpd1119] | -0.354

Structure (SMILES) | Srxn1-GFP intensity median modified Z-score
CN=C(C[N+](=O)[O-])NCCSCc1csc(CN(C)C)n1 [euspeclibcmpd900] | -0.00145
NC(=O)Nc1[nH]c(=O)[nH]c1O [euspeclibcmpd347] | -0.31
COC(=O)/C=C/c1cc(OC)c(OC)c(OC)c1 [euspeclibcmpd2136] | 0.7
CC(C)(CO)C(=O)C(O)NCCC(=O)O (stereo not drawn) [euspeclibcmpd2436] | 0.216
O=C(O)CCCCC(=O)O [euspeclibcmpd2456] | 0.307
COc1ccc2[nH]c3cc(Cl)ccc3c(=Nc3cc(CN4CCCC4)c(O)c(CN4CCCC4)c3)c2n1 [euspeclibcmpd1080] | 9.12 (active)
CC(=O)Oc1ccc(O)cc1 [euspeclibcmpd2324] | 5.59 (active)
O=c1cc(-c2ccccc2)oc2ccc(O)cc12 [euspeclibcmpd1505] | 0.447
CCC(=O)O[C@]1(C(=O)SCF)[C@H](C)CC2C3CC(F)=C4CC(=O)C=C[C@]4(C)C3(F)[C@@H](O)C[C@@]21C (stereo partly specified) [euspeclibcmpd975] | -0.942
COc1ccc(-c2cc(C(F)F)nn2-c2ccc(S(N)(=O)=O)cc2)cc1F [euspeclibcmpd724] | 0.694
C[C@@H]1O[C@@H](OC[C@H]2OC(Oc3c(-c4ccc(O)c(O)c4)oc4cc(O)cc(O)c4c3=O)[C@H](O)[C@@H](O)[C@@H]2O)[C@H](O)[C@H](O)[C@H]1O (stereo partly specified) [euspeclibcmpd2149] | -0.139
COc1c(O)c(C)c(C=CCCCCCCCCO)c(O)c1OC [euspeclibcmpd1216] | -0.228
COCC1(C)NC(=O)N(CCC(=O)Nc2cc(C)on2)C1=O (stereo unspecified) | 1.16
COc1cc(O)c(C(C)=O)c(O)c1 [euspeclibcmpd1561] | 1.48
O=C(OCC(O)CO)c1ccccc1N=c1cc[nH]c2cc(Cl)ccc12 (stereo unspecified) [euspeclibcmpd1054] | 4.38 (active)
Oc1cccc(O)c1 [euspeclibcmpd262] | 13.8 (active)
O=C(Oc1cccc2cccnc12)c1ccccc1 [euspeclibcmpd773] | 12.8 (active)
Cc1cc(=O)cc(O)o1 [euspeclibcmpd1585] | 0.226
CN1CCN(CCCN2c3ccccc3Sc3ccc(C(F)(F)F)cc32)CC1 [euspeclibcmpd306] | 0.328
CN1CCC[C@H]1c1cccnc1 [euspeclibcmpd957] | 8.21 (active)
N=c1ccn(C2O[C@H](CO)[C@@H](O)[C@H]2O)c(=O)[nH]1 (stereo partly drawn) [euspeclibcmpd2152] | -0.285
CC(NC(CCc1ccccc1)C(=O)O)C(=O)N1Cc2ccccc2CC1C(=O)O (stereo unspecified) [euspeclibcmpd841] | -0.626
CC(=O)COc1ccc2c(C)cc(=O)oc2c1 | 1.43
CCOC(=O)OC(C)OC1=C(C(=O)N=c2cccc[nH]2)N(C)S(=O)(=O)c2ccccc21 (stereo unspecified) [euspeclibcmpd1195] | 0.103

Structure (SMILES) | Srxn1-GFP intensity median modified Z-score
CC(=O)Oc1cccc(O)c1 [euspeclibcmpd584] | 0.144
CC(C)C(N)C(=O)OCCOCn1cnc2c(=O)[nH]c(=N)[nH]c21 (stereo unspecified) [euspeclibcmpd757] | 0.568
O=C1C(CO)OC(O)C(O)C1O (stereo unspecified) [euspeclibcmpd526] | -0.212
NC(=O)NCCCC(N)C(=O)O (stereo unspecified) [euspeclibcmpd1533] | -0.136
COc1ccc(/C=C/C(=O)O)cc1OC [euspeclibcmpd2368] | -0.475
CC(=O)OC=C1CSC2C(N)C(=O)N2C1C(=O)O (stereo not drawn) [euspeclibcmpd1380] | -0.0231
Oc1ccc(OCc2ccccc2)cc1 [euspeclibcmpd515] | 1.16
CN1C(C(=O)N=c2cccc[nH]2)C(=O)c2ccccc2S1(=O)=O (stereo not drawn) [euspeclibcmpd238] | -0.406
CCCCCCCCCCCCCCCC(=O)OC[C@H](NC(=O)C(Cl)Cl)[C@H](O)c1ccc([N+](=O)[O-])cc1 [euspeclibcmpd52] | 0.231
CC(CCc1ccc(O)cc1)NCC(O)c1ccc(O)cc1 (stereo unspecified) [euspeclibcmpd467] | 0.894
O=C(CCCN1CCN(c2ccccn2)CC1)c1ccc(F)cc1 [euspeclibcmpd1317] | 0.00738
CCC(=O)OCC(=O)[C@@]1(OC(=O)CC)[C@@H](C)CC2C3CC=C4CC(=O)C=C[C@]4(C)C3(F)[C@@H](O)C[C@@]21C (stereo partly drawn) [euspeclibcmpd541] | -0.359
CC(=O)OC1CC(OC(C)=O)C2(C)C(CC(OC(C)=O)C3(C)C2CCC2(C)C(c4ccoc4)OC(=O)C4OC423)C1(C)C (stereo unspecified) [euspeclibcmpd1940] | 0.483
COc1cc2oc3cc(OC)c(OC)c(CC=C(C)C)c3c(=O)c2c(OC)c1CC=C(C)C [euspeclibcmpd1951] | 13.2 (active)
CC(=O)C1CCC2C3CC(C)=C4CC(=O)CC[C@]4(C)C3[C@@H](O)C[C@]12C (stereo partly specified) [euspeclibcmpd179] | -0.562
CC(C=Cc1c(C)c(O)c2ccccc2c1O)=CCC[C@H](C)CCC[C@H](C)CCCC(C)C [euspeclibcmpd621] | -0.697
CC(O)CNS(=O)(=O)CC1CN(C(=O)C2CC2C)CCO1 (stereo unspecified) | 1.25
C[C@]12CCC(=O)CC1=C1C[C@@H]1C1C2CC[C@@]2(C)C1[C@@H]1C[C@@H]1[C@@]21CCC(=O)O1 (stereo partly specified) [euspeclibcmpd608] | -0.491
CCCCOc1cc(C(=O)OCCN(CC)CC)ccc1N [euspeclibcmpd809] | 16.2 (active)
COC(=O)C(C)=CCC12OC(C)(C)C3CC(=CC4C(=O)c5c(OC)c6c(c(CC=C(C)C)c5OC431)OC(C)(CCC=C(C)C)C=C6)C2=O (stereo unspecified) [euspeclibcmpd2284] | 55.9 (active)
CC1C(=O)CCC2[C@]3(C)CC[C@@]4(C)C5CC(C)(C)CC[C@]5(C)CC[C@]4(C)C3CC[C@]12C (stereo partly specified) [euspeclibcmpd1606] | -0.261
Cc1cc(C)c2c(=O)c3c(oc2c1)C(=O)N(Cc1ccc(F)cc1)C3c1cccc(O)c1 (stereo unspecified) | 1.43
C[C@]12CCC3c4ccc(OC(=O)c5ccccc5)cc4CCC3C1CCC2=O (stereo partly drawn) [euspeclibcmpd2153] | -0.646
